PubChem BioAssay AID1159580 (chemical genetic matrix, 2015)
Out of some 5,500 compounds screened, about 2,000 (36%) were called active. Another 18% or so got no clear call; they are omitted. No stated cut-off is given here; in the data, active means normalized growth mostly below about 0.91 (no sharp cut-off); inconclusive means no clear call, values can overlap the other calls; inactive means mostly above about 0.92. Some of the results follow.

Test: chemical genetic growth profiling, strain panel (AID 1159580);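 further: tested at 20 µM; growth read once vehicle control cultures reached saturation at 30 °C; 1 = growth at the plate median or of vehicle wells; lower values mean less growth of the strain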
Settings: S. cerevisiae deletion strains, growth OD

Measured: normalized growth

COC(=O)CCCOc1ccc(Cl)cc1Cl
inactive: locus YAL013W, strain DEP1, active compounds read low 0.986 | locus YAL021C, strain ccr4, active compounds read low 0.988 | locus YAL026C, strain drs2, active compounds read low 0.966 | locus YAL030W, strain snc1, active compounds read low 0.968 | locus YBL061C, strain skt5, active compounds read low 0.952 | locus YBR009C, strain hhf1, active compounds read low 0.955 | locus YBR021W, strain FUR4, active compounds read low 0.931 | locus YBR023C, strain chs3, active compounds read low 0.96 | locus YBR171W, strain sec66, active compounds read low 0.916 | locus YBR229C, strain ROT2, active compounds read low 0.993 | locus YBR231C, strain swc5, active compounds read low 0.964 | locus YBR279W, strain paf1, active compounds read low 0.961 | locus YCL011C, strain gbp2, active compounds read low 0.967 | locus YCL016C, strain dcc1, active compounds read low 0.959 | locus YCL029C, strain bik1, active compounds read low 1 | locus YCL061C, strain MRC1, active compounds read low 0.953 | locus YCL069W, strain vba3, active compounds read low 0.962 | locus YCR088W, strain abp1, active compounds read low 0.955 | locus YDL005C, strain med2, active compounds read low 0.958 | locus YDL035C, strain GPR1, active compounds read low 1 | locus YDL040C, strain nat1, active compounds read low 0.954 | locus YDL074C, strain BRE1, active compounds read low 0.999 | locus YDL101C, strain DUN1, active compounds read low 1.02 | locus YDL134C, strain PPH21, active compounds read low 0.998 | locus YDL185W, strain tfp1, active compounds read low 0.988 | locus YDL192W, strain arf1, active compounds read low 0.996 | locus YDR001C, strain nth1, active compounds read low 0.967 | locus YDR069C, strain doa4, active compounds read low 0.967 | locus YDR101C, strain arx1, active compounds read low 0.987 | locus YDR137W, strain rgp1, active compounds read low 0.899 | locus YDR150W, strain NUM1, active compounds read low 0.989 | locus YDR159W, strain sac3, active compounds read low 0.956 | locus YDR162C, strain NBP2, active compounds read low 0.991 | locus YDR195W, strain ref2 0.972 | locus YDR297W, strain sur2, active compounds read low 0.961 | locus YDR318W, strain mcm21, active compounds read low 0.993 | locus YDR334W, strain swr1, active compounds read low 0.974 | locus YDR335W, strain msn5, active compounds read low 0.968 | locus YDR388W, active compounds read low 0.992 | locus YDR392W, strain spt3, active compounds read low 0.902 | locus YDR502C, strain sam2, active compounds read low 0.995 | locus YEL003W, strain gim4, active compounds read low 0.966 | locus YEL037C, strain rad23, active compounds read low 0.968 | locus YEL061C, strain CIN8 (second series), active compounds read low 0.961 | locus YEL061C, strain CIN8, active compounds read low 0.985 | locus YER015W, strain faa2, active compounds read low 0.959 | locus YER016W, strain bim1, active compounds read low 0.964 | locus YER110C, active compounds read low 0.995 | locus YER111C, strain swi4, active compounds read low 0.956 | locus YER155C, strain BEM2 (second series), active compounds read low 0.922 | locus YER155C, strain BEM2, active compounds read low 0.984 | locus YER167W, strain BCK2, active compounds read low 1 | locus YFR010W, strain ubp6, active compounds read low 0.974 | locus YGL078C, strain dbp3, active compounds read low 0.983 | locus YGL086W, strain mad1, active compounds read low 0.991 | locus YGL167C, strain pmr1, active compounds read low 0.953 | locus YGL173C, strain kem1, active compounds read low 0.948 | locus YGL227W, strain vid30, active compounds read low 0.95 | locus YGL240W, strain doc1, active compounds read low 0.949 | locus YGL248W, strain PDE1, active compounds read low 1 | locus YGL253W, strain hxk2, active compounds read low 0.965 | locus YGR078C, strain PAC10, active compounds read low 0.991 | locus YGR135W, strain pre9, active compounds read low 0.994 | locus YGR229C, strain SMI1, active compounds read low 0.994 | locus YGR252W, strain gcn5, active compounds read low 0.977 | locus YHR013C, strain ard1, active compounds read low 0.958 | locus YHR027C, strain rpn1, active compounds read low 0.975 | locus YHR030C, strain SLT2, active compounds read low 0.994 | locus YHR079C, strain IRE1 (second series), active compounds read low 1 | locus YHR094C, strain hxt1, active compounds read low 0.985 | locus YHR129C, strain ARP1, active compounds read low 0.994 | locus YHR142W, strain chs7, active compounds read low 0.965 | locus YHR200W, strain rpn10, active compounds read low 0.996 | locus YIL066C, strain RNR3, active compounds read low 0.993 | locus YIL073C, strain SPO22, active compounds read low 1.07 | locus YIL125W, strain kgd1, active compounds read low 0.983 | locus YIR030C, strain dcg1, active compounds read low 0.994 | locus YJL092W, strain hpr5, active compounds read low 0.957 | locus YJL095W, strain BCK1 (second series), active compounds read low 0.955 | locus YJL095W, strain BCK1, active compounds read low 0.942 | locus YJL115W, strain asf1, active compounds read low 0.967 | locus YJL129C, strain trk1, active compounds read low 0.931 | locus YJL134W, strain LCB3, active compounds read low 0.995 | locus YJL154C, strain vps35, active compounds read low 0.971 | locus YJL164C, strain tpk1, active compounds read low 0.964 | locus YJL166W, strain qcr8, active compounds read low 0.955 | locus YJL168C, strain set2, active compounds read low 1.01 | locus YJL187C, strain SWE1 (second series), active compounds read low 1 | locus YJL187C, strain SWE1, active compounds read low 0.973
